From PubChem BioAssay (Tox21)
Records with an inconclusive call do not appear. The source made the active and inactive calls. Calls follow the shape of the dose curve; as a rule, active = well fitted curve in the direction sought with a large enough effect in the repeat runs; inconclusive = weak or mixed curves; inactive = no such curve, though single readings can be large; an effect the other way counts as inactive or inconclusive.

Tests used:
[1] = target: Cytochrome P450 2C19 (Homo sapiens) (UniProt P33261); assay: Cytochrome P450 Family 2 Subfamily C Member 19 (CYP2C19) small molecule antagonists: luciferase reporter qHTS assay (AID 1671197); also: nearly all actives have a fitted effect of over 65% in size; also: potency is read from the fitted curve at half-maximal effect
Cytochrome P450 2C19 (Homo sapiens), sequence (P33261 whole entry, looked up): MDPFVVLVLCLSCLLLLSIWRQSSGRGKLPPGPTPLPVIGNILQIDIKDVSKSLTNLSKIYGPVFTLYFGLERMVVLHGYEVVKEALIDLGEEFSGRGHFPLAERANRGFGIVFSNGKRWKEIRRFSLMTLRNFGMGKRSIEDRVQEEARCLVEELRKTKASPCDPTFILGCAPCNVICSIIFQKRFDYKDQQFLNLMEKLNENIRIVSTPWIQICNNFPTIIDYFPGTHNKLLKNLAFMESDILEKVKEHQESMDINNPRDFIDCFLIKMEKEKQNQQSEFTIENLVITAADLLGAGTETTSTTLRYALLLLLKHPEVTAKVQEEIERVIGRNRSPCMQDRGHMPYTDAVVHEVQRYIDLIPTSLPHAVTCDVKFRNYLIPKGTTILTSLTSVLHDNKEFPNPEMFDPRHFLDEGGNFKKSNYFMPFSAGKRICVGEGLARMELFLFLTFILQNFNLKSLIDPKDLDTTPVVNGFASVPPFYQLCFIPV
Procedure, shortened: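 Light output is proportional to CYP2C19 activity: proluciferin substrate is converted to luciferin, then detected by a luciferin detection reagent that also stops the 1 h, 37C NADPH-driven reaction. Ketoconazole serves as positive control.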

[2] = target: Cytochrome P450 2C9 (Homo sapiens) (UniProt P11712); assay: Cytochrome P450 Family 2 Subfamily C Member 9 (CYP2C9) small molecule antagonists: luciferase reporter qHTS assay (AID 1671198); also: nearly all actives have a fitted effect of over 50% in size; also: potency is read from the fitted curve at half-maximal effect
Cytochrome P450 2C9 (Homo sapiens), sequence (P11712 whole entry, looked up): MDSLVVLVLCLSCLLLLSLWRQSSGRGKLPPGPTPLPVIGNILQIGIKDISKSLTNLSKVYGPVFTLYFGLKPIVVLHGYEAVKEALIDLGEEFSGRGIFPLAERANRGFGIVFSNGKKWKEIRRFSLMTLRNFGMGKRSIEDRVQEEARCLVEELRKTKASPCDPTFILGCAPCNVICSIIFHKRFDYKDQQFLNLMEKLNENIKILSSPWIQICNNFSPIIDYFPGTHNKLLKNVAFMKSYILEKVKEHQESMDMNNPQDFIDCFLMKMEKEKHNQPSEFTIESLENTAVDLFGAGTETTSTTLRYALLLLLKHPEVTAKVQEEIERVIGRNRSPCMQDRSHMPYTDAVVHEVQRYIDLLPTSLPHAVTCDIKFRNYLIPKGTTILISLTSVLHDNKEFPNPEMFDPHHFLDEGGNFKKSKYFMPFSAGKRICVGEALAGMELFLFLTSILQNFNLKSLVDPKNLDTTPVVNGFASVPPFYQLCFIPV
Procedure, shortened: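 P450-Glo proluciferin substrate with CYP2C9 enzyme; 10 min RT preincubation, then NADPH regeneration 1 h at 37C; luciferin detection reagent 20 min RT, luminescence in relative luminescence units.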

[3] = target: Cytochrome P450 1A2 (Homo sapiens) (UniProt P05177); assay: Cytochrome P450 Family 1 Subfamily A Member 2 (CYP1A2) small molecule antagonists: luciferase reporter qHTS assay (AID 1671199); also: nearly all actives have a fitted effect of over 50% in size; also: potency is read from the fitted curve at half-maximal effect
Cytochrome P450 1A2 (Homo sapiens), sequence (P05177 whole entry, looked up): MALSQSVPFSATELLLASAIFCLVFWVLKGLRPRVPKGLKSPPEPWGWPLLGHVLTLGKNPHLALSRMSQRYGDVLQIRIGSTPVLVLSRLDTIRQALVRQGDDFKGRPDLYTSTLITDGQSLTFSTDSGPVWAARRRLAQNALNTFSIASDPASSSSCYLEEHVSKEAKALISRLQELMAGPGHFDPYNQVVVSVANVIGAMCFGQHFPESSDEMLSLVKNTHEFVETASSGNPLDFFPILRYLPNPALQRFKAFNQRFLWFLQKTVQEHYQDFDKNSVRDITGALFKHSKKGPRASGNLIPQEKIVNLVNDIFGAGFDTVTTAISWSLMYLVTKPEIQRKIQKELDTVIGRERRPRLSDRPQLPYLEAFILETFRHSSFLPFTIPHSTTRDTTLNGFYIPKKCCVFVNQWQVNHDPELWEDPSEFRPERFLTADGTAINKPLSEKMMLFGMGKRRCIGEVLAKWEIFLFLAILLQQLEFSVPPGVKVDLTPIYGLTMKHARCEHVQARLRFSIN
Procedure, shortened: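 Read-out is luminescence from luciferin detection reagent (20 min) proportional to CYP1A2 activity; compounds in DMSO preincubated 10 min with enzyme and proluciferin substrate, then NADPH regeneration solution, 1 h, room temperature.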

[4] = target: Voltage-gated inwardly rectifying potassium channel KCNH2 (Homo sapiens) (UniProt Q12809); assay: Human Ether-a-go-go-Related Gene (hERG) channel small molecule antagonists: fluorescence cell-based qHTS assay (AID 1671200);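 also: hERG-expressing U2OS cells given a thallium stimulus after FluxOR II dye loading; series mostly up to about 77 µM; nearly all actives have a fitted effect of over 50% in size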
Voltage-gated inwardly rectifying potassium channel KCNH2 (Homo sapiens), sequence (Q12809 whole entry, looked up): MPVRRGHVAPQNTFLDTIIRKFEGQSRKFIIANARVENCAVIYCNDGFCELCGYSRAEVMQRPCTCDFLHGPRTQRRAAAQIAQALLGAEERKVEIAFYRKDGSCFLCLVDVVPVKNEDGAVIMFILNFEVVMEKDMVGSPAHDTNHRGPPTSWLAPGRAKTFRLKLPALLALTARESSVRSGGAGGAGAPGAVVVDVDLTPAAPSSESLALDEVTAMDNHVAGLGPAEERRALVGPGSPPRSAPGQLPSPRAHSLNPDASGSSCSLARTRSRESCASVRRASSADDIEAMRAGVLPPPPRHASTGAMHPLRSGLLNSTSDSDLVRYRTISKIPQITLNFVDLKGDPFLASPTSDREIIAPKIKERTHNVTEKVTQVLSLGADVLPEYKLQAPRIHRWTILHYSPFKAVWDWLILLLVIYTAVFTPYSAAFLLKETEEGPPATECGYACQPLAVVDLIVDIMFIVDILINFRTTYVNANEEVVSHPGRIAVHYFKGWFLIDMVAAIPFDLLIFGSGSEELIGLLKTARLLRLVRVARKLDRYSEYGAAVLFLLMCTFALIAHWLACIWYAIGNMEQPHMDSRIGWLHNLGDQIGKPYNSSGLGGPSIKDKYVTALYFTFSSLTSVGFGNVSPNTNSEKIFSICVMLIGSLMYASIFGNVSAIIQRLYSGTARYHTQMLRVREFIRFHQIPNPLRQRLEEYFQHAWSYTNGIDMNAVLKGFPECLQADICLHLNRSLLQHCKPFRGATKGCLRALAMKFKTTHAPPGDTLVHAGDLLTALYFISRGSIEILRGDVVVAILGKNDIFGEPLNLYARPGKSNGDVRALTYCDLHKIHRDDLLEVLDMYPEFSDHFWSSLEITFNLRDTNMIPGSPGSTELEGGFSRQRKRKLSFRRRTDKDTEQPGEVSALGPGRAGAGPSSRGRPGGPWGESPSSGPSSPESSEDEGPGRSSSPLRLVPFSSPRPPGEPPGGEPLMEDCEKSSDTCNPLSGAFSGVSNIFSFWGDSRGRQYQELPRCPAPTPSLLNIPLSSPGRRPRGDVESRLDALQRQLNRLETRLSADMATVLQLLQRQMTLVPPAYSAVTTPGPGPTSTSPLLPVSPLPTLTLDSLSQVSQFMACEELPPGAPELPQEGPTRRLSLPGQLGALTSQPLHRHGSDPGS
Procedure, shortened: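 Channel function was assessed by thallium flux. Cells seeded the previous day and kept at 37 C took up FluxOR II dye over 1 h in the dark at room temperature, then sat another 10 min before stimulation.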

[5] = target: Cytochrome P450 3A4 (Homo sapiens) (UniProt P08684); assay: Cytochrome P450 Family 3 Subfamily A Member 4 (CYP3A4) small molecule antagonists: luciferase reporter qHTS assay (AID 1671201); also: series mostly up to about 120 µM; nearly all actives have a fitted effect of over 50% in size
Cytochrome P450 3A4 (Homo sapiens), sequence (P08684 whole entry, looked up): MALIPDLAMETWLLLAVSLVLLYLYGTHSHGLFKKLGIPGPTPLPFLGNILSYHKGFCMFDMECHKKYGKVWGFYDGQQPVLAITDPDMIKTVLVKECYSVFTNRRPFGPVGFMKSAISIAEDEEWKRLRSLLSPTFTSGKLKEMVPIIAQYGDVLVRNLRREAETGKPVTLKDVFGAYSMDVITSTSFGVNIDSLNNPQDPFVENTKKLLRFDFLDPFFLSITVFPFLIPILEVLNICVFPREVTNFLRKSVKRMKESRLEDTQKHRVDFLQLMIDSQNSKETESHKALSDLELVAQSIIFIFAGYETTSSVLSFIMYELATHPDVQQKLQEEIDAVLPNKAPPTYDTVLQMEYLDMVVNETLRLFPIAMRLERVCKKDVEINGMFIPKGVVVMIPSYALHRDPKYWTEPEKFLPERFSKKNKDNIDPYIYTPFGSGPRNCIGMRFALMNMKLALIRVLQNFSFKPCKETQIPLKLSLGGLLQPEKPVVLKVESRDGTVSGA
Procedure, shortened: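 Compounds in DMSO were pin-transferred onto CYP3A4 enzyme-substrate mix and held 10 min at room temperature. NADPH regenerating solution started the reaction for 1 h; luciferin detection reagent stopped it, and luminescence was read after 20 min.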

Measured: Potency

CO[C@@]1(NC(=O)C(C(=O)O)c2ccc(O)cc2)C(=O)N2C(C(=O)O)=C(CSc3nnnn3C)CO[C@@H]21 (stereo partly drawn)
inactive: [1] | [2] | [3] | [4] | [5]

CC(=O)N[C@H]1[C@H]([C@H](O)[C@H](O)CO)OC(C(=O)O)=C[C@@H]1N=C(N)N
inactive: [1] | [2] | [3] | [4] | [5]

CN1C(C)(C)CC(O)CC1(C)C
inactive: [1] | [2] | [3] | [4] | [5]

O=C(O)CNC(=O)c1ccccc1
inactive: [1] | [2] | [3] | [4] | [5]

[Ca+2]
inactive: [1] | [2] | [3] | [4] | [5]

CC(C)[C@H]1CC[C@@H](C)CC1=O
inactive: [1] | [2] | [3] | [4] | [5]

COC(=O)Nc1ccc(Cl)c(Cl)c1
inactive: [4] | [5]
active: [1] 17.7 µM | [2] 70.6 µM | [3] 5.61 µM

CCCCCCCCCCCCCCCCCCO
inactive: [1] | [2] | [3] | [4] | [5]

c1ccc(CCc2ccccc2)cc1
inactive: [1] | [2] | [3] | [4] | [5]

CC1(C)[C@@H]2CC[C@@]1(C)[C@H](O)C2
inactive: [1] | [2] | [3] | [4] | [5]

CC(C)CC(C)(N)C#N (stereo not drawn)
inactive: [1] | [2] | [3] | [4] | [5]

C=CCOCC(O)CO (stereo not drawn)
inactive: [1] | [2] | [3] | [4] | [5]

CCN(C=O)CC
inactive: [1] | [2] | [3] | [4] | [5]

CC(C)C(=O)OC(=O)C(C)C
inactive: [1] | [2] | [3] | [4] | [5]

CCOC(=O)c1ccccc1
inactive: [1] | [2] | [3] | [4] | [5]

CC(=O)Nc1ccc(OCC(O)CNC(C)C)cc1 (stereo not drawn)
inactive: [1] | [2] | [3] | [4] | [5]

CC(C)(N)C#N
inactive: [1] | [2] | [3] | [4] | [5]

C1CCC2(CCCCO2)OC1
inactive: [1] | [2] | [3] | [4] | [5]

CCCCOC(=O)CCC(C)=O
inactive: [1] | [2] | [3] | [4] | [5]

OCCc1ccccn1
inactive: [1] | [2] | [3] | [4] | [5]

Cc1ccnc(NS(=O)(=O)c2ccc(N)cc2)n1
inactive: [1] | [2] | [3] | [4] | [5]

CC(N)C12CC3CC(CC(C3)C1)C2 (stereo not drawn)
inactive: [1] | [2] | [3] | [4] | [5]

CC(=O)c1ccccc1[N+](=O)[O-]
inactive: [1] | [2] | [4] | [5]
active: [3] 39.2 µM

O=[N+]([O-])c1ccc(/C=N\O)o1
inactive: [1] | [2] | [4] | [5]
active: [3] 27.5 µM

CC(C)C1CCC(O)CC1 (stereo not drawn)
inactive: [1] | [2] | [3] | [4] | [5]

CC1=NS(=O)(=O)c2cc(Cl)ccc2N1
active: [3] 15.5 µM
inactive: [1] | [2] | [4] | [5]

O=C(O)CCSCCC(=O)O
inactive: [1] | [2] | [3] | [4] | [5]

CC(=O)Oc1cccc(C)c1
inactive: [1] | [2] | [3] | [4] | [5]

O=C(O)CNC(=O)c1ccc(CO)o1
inactive: [1] | [2] | [3] | [4] | [5]

CCCCCC(C)N (stereo not drawn)
inactive: [1] | [2] | [3] | [4] | [5]

CCC(C(=O)NC(=O)NC(C)=O)c1ccccc1 (stereo not drawn)
inactive: [1] | [2] | [3] | [4] | [5]

COCCOCC(OC)OC
inactive: [1] | [2] | [3] | [4] | [5]

CCOCC(C)O (stereo not drawn)
inactive: [1] | [2] | [4] | [5]

CC(=O)c1ccc2ccccc2c1
active: [1] 28.3 µM
inactive: [2] | [4] | [5]
